Laboratory results taken from PubChem BioAssay AID588800 (Johns Hopkins Ion Channel Center, 2011).

target: Potassium voltage-gated channel subfamily KQT member 2 (Rattus norvegicus) (UniProt O88943); assay: blockade of KCNQ2 thallium flux – cell-based, FluxOR thallium flux, CRC set 2, selectivity assay for KCNK9 inhibitor project, SAR follow-up (AID 588800); conditions: KCNQ2-expressing cells; series mostly up to 30 µM; thallium flux ratio, lower = inhibition: at the top concentration
Sequence (O88943 whole entry, looked up): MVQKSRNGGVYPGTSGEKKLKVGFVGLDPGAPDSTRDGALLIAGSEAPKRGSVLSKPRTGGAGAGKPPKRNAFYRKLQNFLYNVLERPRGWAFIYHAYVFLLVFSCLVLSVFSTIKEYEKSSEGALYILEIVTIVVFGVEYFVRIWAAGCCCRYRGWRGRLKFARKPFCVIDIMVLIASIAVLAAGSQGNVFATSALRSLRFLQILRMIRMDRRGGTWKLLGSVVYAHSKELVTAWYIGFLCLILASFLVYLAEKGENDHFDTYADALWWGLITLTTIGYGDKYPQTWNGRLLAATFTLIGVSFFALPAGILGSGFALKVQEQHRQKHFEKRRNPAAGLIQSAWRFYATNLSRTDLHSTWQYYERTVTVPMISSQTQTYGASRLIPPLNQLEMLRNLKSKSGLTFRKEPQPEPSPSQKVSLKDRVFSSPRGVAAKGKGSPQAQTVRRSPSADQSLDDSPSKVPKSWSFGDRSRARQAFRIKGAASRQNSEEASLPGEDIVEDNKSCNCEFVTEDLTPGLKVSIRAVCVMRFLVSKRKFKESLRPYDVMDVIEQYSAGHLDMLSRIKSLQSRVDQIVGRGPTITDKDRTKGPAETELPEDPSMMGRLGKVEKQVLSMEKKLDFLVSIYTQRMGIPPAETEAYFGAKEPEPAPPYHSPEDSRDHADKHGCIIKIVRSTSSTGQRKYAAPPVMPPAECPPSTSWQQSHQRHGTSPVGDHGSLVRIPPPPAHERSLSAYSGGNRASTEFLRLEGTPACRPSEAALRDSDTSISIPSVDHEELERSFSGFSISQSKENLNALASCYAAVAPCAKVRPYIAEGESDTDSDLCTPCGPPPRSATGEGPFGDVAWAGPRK

Thallium flux ratio, lower = inhibition, inactive:
Cc1cccc(C(=O)Nc2cccc(NC(=O)c3ccc(N(C)C)cc3)c2)c1 0.206
COc1ccccc1NC(=O)c1cccc(NC(=O)c2ccccc2)c1 0.168
O=C(Nc1cccc(NC(=O)c2ccsc2)c1)c1ccccc1 0.203
CCOc1ccccc1NC(=O)c1cccc(NC(=O)c2ccc(Cl)cc2)c1 0.18
O=C(Nc1cccc(NC(=O)C2CCCCC2)c1)c1ccccc1 0.214
O=C(Nc1cccc(NC(=O)c2cccc(Cl)c2)c1)c1ccccc1 0.143
CCOc1ccccc1NC(=O)c1cccc(NC(=O)c2ccccc2OC)c1 0.178
COc1ccccc1C(=O)Nc1cccc(NC(=O)c2ccccc2OC)c1 0.346
CCOc1ccccc1NC(=O)c1cccc(NC(=O)C2CCCCC2)c1 0.19
CCOc1ccccc1C(=O)Nc1cccc(NC(=O)c2ccccc2OC)c1 0.172
CCOc1cccc(NC(=O)c2cccc(NC(=O)C3CCCC3)c2)c1 0.125
CCOc1ccccc1NC(=O)c1cccc(NC(=O)c2ccccc2C(F)(F)F)c1 0.183
CCOc1ccccc1NC(=O)c1cccc(NC(=O)C(C)(C)C)c1 0.181
O=C(Nc1cccc(NC(=O)c2cccs2)c1)c1ccccc1 0.191
COc1ccccc1C(=O)Nc1cccc(NC(=O)c2ccccc2C)c1 0.166
O=C(Nc1cccc(NC(=O)c2ccccc2Cl)c1)c1ccccc1 0.169
COc1cccc(OC)c1C(=O)Nc1cccc(NC(=O)c2cccc(C)c2)c1 0.164
COc1ccc(-c2n[nH]c(=S)n2C(C)C2CC3CCC2C3)cc1 (stereo unspecified) 0.157
CCOc1ccccc1C(=O)Nc1cccc(NC(=O)c2cccc(C)c2)c1 0.16
CCOc1ccccc1NC(=O)c1cccc(NC(=O)c2ccc(OC)cc2)c1 0.172
CN(C)c1ccc(C(=O)Nc2cccc(NC(=O)c3ccccc3)c2)cc1 0.189
O=C(Nc1cccc(NC(=O)c2cccnc2)c1)c1ccccc1 0.218
CC(c1ccco1)n1c(-c2ccoc2)n[nH]c1=S (stereo unspecified) 0.157
CCOc1ccccc1NC(=O)c1cccc(NC(=O)C2CC2)c1 0.189
CC(C1CC2CCC1C2)n1c(-c2ccccc2)n[nH]c1=S (stereo unspecified) 0.203
CC(C1CC2CCC1C2)n1c(-c2ccoc2)n[nH]c1=S (stereo unspecified) 0.147
Cc1cccc(-c2n[nH]c(=S)n2C(C)C2CC3CCC2C3)c1 (stereo unspecified) 0.2
CCOc1ccccc1NC(=O)c1cccc(NC(=O)c2cccc(C)c2)c1 0.176
Cc1ccc(C(=O)Nc2cccc(NC(=O)c3ccccc3)c2)cc1 0.142
Cc1ccc(-c2n[nH]c(=S)n2C(C)C2CC3CCC2C3)cc1 (stereo unspecified) 0.174
CCOc1ccccc1NC(=O)c1cccc(NC(=O)c2cccc(OC)c2)c1 0.172
Cc1cccc(C(=O)Nc2cccc(NC(=O)c3ccccc3Cl)c2)c1 0.173
Cc1cccc(C(=O)Nc2cccc(NC(=O)c3ccccc3)c2)c1 0.196
Cc1cccc(C(=O)Nc2cccc(NC(=O)c3ccccc3OCC(C)C)c2)c1 0.148
COc1ccccc1NC(=O)c1cccc(NC(=O)c2ccccc2C(F)(F)F)c1 0.178
Cc1cccc(C(=O)Nc2cccc(NC(=O)c3ccc(Cl)cc3)c2)c1 0.192
